Assay outcomes as filed in PubChem.
USP28 block – inhibitors of human USP28 deubiquitinase. inhibition, % at 25 µM. purified USP28, Ub-rhodamine cleavage fluorescence, 30 min. actives 3% (n = 47,000). Q96RU2
OTUD3 inh – human OTUD3 deubiquitinase inhibition; Q5T2D3; purified OTUD3, Ub-rhodamine fluorescence, 2 h; inhibition, % at 25 µM; actives 0.7% (n = 47,000); AID 1645858
Target sequence (Q5T2D3 whole entry, looked up): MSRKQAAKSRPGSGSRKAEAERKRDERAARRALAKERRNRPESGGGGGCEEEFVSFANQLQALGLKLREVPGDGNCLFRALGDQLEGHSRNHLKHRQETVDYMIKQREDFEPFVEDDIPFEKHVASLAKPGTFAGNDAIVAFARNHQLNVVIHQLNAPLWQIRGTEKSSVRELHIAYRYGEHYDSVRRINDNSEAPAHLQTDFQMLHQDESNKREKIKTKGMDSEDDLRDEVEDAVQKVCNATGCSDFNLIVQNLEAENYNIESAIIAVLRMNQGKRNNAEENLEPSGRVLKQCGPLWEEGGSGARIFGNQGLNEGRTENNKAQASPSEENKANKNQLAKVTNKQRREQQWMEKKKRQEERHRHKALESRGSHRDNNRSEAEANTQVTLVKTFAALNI
Large screens that a line does not name were inactive. Only some compounds are listed: those with a hit (about 3.4% of all), similar ones and a draw of the others. Rule as the data show it: active = inhibition above about 30%; inactive = the rest.

O=c1c2c(ccn1Cc1nc(C3CC3)no1)ccn2Cc1cccnc1	USP28 block 31
Cc1ccc2nc(CCc3ccc(NS(=O)(=O)c4cc(F)ccc4F)cc3)[nH]c2c1	none
CCCN1C(=O)CCc2cc(NC(=O)c3ccccc3)ccc21	none
CC(C)OC(=O)c1cc2c(ccn2C)n1CC(=O)N1CCN(C(=O)c2ccco2)CC1	none
Fc1ccccc1CSc1nnc(-c2ccccn2)n1Cc1ccco1	USP28 block 31.7
O=C(OCC(=O)N1CCC(Cc2ccccc2)CC1)c1cccc(S(=O)(=O)N2CCOCC2)c1	none
COCC(=O)N[C@H]1C[C@H]2Cc3ccccc3[C@@H](C1)N2C(C)=O	none
O=C(Nc1ccc(S(=O)(=O)N2CCOCC2)cc1)c1oc(=O)c2ccccc2c1-c1ccccc1	none
O=C1C=C(O)c2c(O)cc(O)cc2C1=O	USP28 block 98.9, OTUD3 inh 98.8
COc1ccc(-n2nnc(C(=O)Nc3ccccc3F)c2C)cc1	none
CC(=O)Nc1ccc(NC(=O)c2cc(-c3cc(C)cc(C)c3O)n[nH]2)cc1	USP28 block 45.5
Cc1c(C)c2ccc(OCC(=O)N3CCC(Cc4ccccc4)CC3)cc2oc1=O	USP28 block 41.8
CCN1C(=O)c2cccnc2Sc2cc(NC(=O)C3CCC3)ccc21	none
CCCCCC(O)/C=C/C(O)C(O)CCCCCCCC(=O)O (stereo unspecified)	none
O=c1[nH]c2ccc(NCc3ccccc3OCc3ccc(Cl)cc3)cc2[nH]1	USP28 block 37.4
O=C(CN1CCCCCC1)Nc1cc([N+](=O)[O-])ccc1Cl	none
Cc1ccc(-c2cc3nccc(C4CCCNC4)n3n2)cc1 (stereo unspecified)	USP28 block 39.6
Cc1ccc(Cn2nnc3c(=O)[nH]c(C4CCN(C(=O)CC(C)(C)C)CC4)nc32)cc1	USP28 block 31.5
O=S(=O)(NCc1ccccn1)c1ccc(Cc2ncc(C(F)(F)F)cc2Cl)s1	none
COc1ccc(NC(=O)c2nnn(-c3ccccc3F)c2C)cc1OC	USP28 block 73.9
COc1cc(Cl)ccc1Nc1ncc(C(=O)Nc2cc(OC)c(OC)c(OC)c2)c2ccccc12	none
O=C1CC(c2ccco2)Cc2[nH]c(=O)c(-c3nc(-c4ccc(Cl)cc4)cs3)cc21 (stereo unspecified)	OTUD3 inh 38
Cc1cnc(C(=O)N2CCC3(CC2)CCN(c2cnn(C)c2)C3=O)cn1	none
Cn1nc(-c2ccccc2)c(COC(=O)c2ccc([N+](=O)[O-])cc2)c1Cl	none
Cc1nnc(-c2ccc3ccn(CC(=O)N4CCN(c5ccccn5)CC4)c3c2)o1	none
Cc1cccc(-n2nnc(C(=O)Nc3ccc(F)cc3)c2C)c1	none
O=C1NC2(CCN(C(=O)c3ccccc3Cl)CC2)N=C1c1ccc(Cl)cc1	none
Cc1ccc(Cn2nnc3c(=O)[nH]c(C4CCN(C(=O)Cc5ccccc5)CC4)nc32)cc1	none
Cc1nn(-c2nc3ccccc3[nH]2)c2c1C(c1cccs1)CC(=O)N2 (stereo unspecified)	USP28 block 30.5
COc1ccc(-c2coc3cc(O[C@@H]4O[C@H](CO)[C@@H](O)[C@H](O)[C@H]4O)ccc3c2=O)cc1	none
O=C(C1CCC(=O)N1S(=O)(=O)c1ccccc1)N1CCN(c2ccc(F)cc2)CC1 (stereo unspecified)	none
Cc1ccc(NC(=O)COc2ccccc2/C=C2/NC(=O)N(Cc3ccc(F)cc3)C2=O)cc1	USP28 block 39.3
CC(C)n1ncc2cc(NC(=O)c3ccccc3C(=O)c3ccc(F)cc3)cnc21	none
O=C(Cc1nnc(-c2ccccn2)o1)NCc1ccc(Cl)cc1	none
Cc1cccc(C(=O)N[C@@H]2C(=O)Nc3c(c(C)nn3C)[C@H]2c2cccc(C(F)(F)F)c2)c1	none
COc1ccc(-c2cc3nccc(C4CCNCC4)n3n2)cc1	none
O=C(Nc1ccc2c(c1)OCCO2)Nc1nnc(CC(=O)N2CCCCC2)s1	USP28 block 56.4
Cc1cn2c(=O)cc(COc3cccc(C(F)(F)F)c3)nc2s1	none
CC1CCCCN1Cc1nc(Cn2ccn3nc(-c4ccccc4)cc3c2=O)no1 (stereo unspecified)	none
CC12CN3CC(C)(CN(C1)C3c1ccc([N+](=O)[O-])cc1)C2O (stereo unspecified)	none
Cn1c(=O)c2c(nc(CN3CCN(Cc4ccccc4)CC3)n2CCN2CCOCC2)n(C)c1=O	none
CCc1nc(-c2ccc3c(c2)nnn3CCN2CCCCC2)no1	none
CN1C(=O)c2cc(NC(=O)c3ccccc3)ccc2Oc2ccccc21	USP28 block 41.3
O=C(Nc1ccc2c(c1)OCCO2)Nc1nnc(CC(=O)N2CCOCC2)s1	none
COc1cccc2c1OCC(C(=O)NCc1ccc(F)cc1)=C2	USP28 block 50.6
O=c1[nH]c(C2CCN(S(=O)(=O)c3ccc(S(=O)(=O)NC4CCCCC4)cc3)CC2)nc2c1nnn2Cc1c(F)cccc1Cl	USP28 block 55.3
O=C(Nc1cccn(Cc2c(Cl)cccc2Cl)c1=O)c1ccccc1[N+](=O)[O-]	USP28 block 80.8
O=C(Cn1cc(C(=O)C(F)(F)F)c2cc(Br)ccc21)N1CCc2ccccc21	none
CCc1ccccc1NC(=O)CSc1nnc(-c2cnccn2)n1Cc1ccco1	none
CCn1c(COc2ccccc2OC)nnc1SCc1ccccc1	none
O=C(Nc1cc(-c2ccccn2)no1)c1cccc(F)c1	none
COc1ccc(-c2csc(-c3cc4c([nH]c3=O)CC(c3ccco3)CC4=O)n2)cc1 (stereo unspecified)	none
O=C(Nc1ccc(-c2cn3ccsc3n2)cc1)c1ccc(Cl)c([N+](=O)[O-])c1	USP28 block 32.2
O=c1c(OC2O[C@H](CO)[C@H](O)[C@H](O)[C@H]2O)c(-c2ccc(O)cc2)oc2cc(O)cc(O)c12 (stereo partly specified)	OTUD3 inh 34.1
Cc1ccc2nc(CCc3ccc(NS(=O)(=O)c4ccc(F)c(F)c4)cc3)[nH]c2c1	USP28 block 30.9
CC(=O)c1sc(NCc2ccc(C)cc2)nc1C	USP28 block 49.6
CC(C)Oc1ccc(C(=O)OCC(=O)Nc2ccc(Oc3ccccc3)cc2)cc1	none
Cc1cccc(NS(=O)(=O)c2ccc3onc(C(=O)N4CCOCC4)c3c2)c1	none
Cc1occ2c1C(=O)c1c(O)ccc(O)c1C2	USP28 block 89.2, OTUD3 inh 93.6
COc1cc2c(=O)n(CCC(=O)NCc3ccco3)c(=O)n(CC(=O)Nc3c(C)cccc3C)c2cc1OC	USP28 block 65, OTUD3 inh 50
CCOc1ccc(NCc2nc3ccccc3n2Cc2ccccc2)cc1	none
CC(C)N1CC[C@@H]2[C@H](C1)CN2S(=O)(=O)c1ccccc1	none
CCOC(=O)Nc1cccc(C(=O)Nc2ccc(N3CCCC3=O)cc2)c1	none
c1cc(-c2noc([C@@H]3CCCN3CC3CC3)n2)cc(N2CCCC2)n1	none
Cc1cccc(NC(=O)Cc2cn3ccccc3n2)c1	none
Cc1cc(N2CCOCC2)n2nc(CN3CCCC(C)C3)nc2n1 (stereo unspecified)	none
O=c1[nH]c(C2CCN(S(=O)(=O)c3ccc(S(=O)(=O)NC4CCCCC4)cc3)CC2)nc2c1nnn2Cc1ccc(F)cc1	USP28 block 43.7
CC(=O)Nc1ccc(S(=O)(=O)N2CCC3(CC2)OC(=O)Nc2ccccc23)cc1	none
CC(=O)N1C[C@H]2c3ccccc3CN(C(=O)c3cc4ccccc4n3C)[C@H]2C1	none
CCc1csc(-c2cn(CC(=O)Nc3cc(C)ccc3C)cn2)n1	none
CCN1C(=O)c2cc(NC(=O)c3ccc(F)cc3)ccc2Oc2ccccc21	USP28 block 44.7
COc1ccccc1-n1nnc(C(=O)Nc2cccc(C)c2C)c1C	none
CCOc1ccccc1NC(=O)COC(=O)C(c1ccccc1)c1ccccc1	OTUD3 inh 33.7
CCOc1cccc(C(=O)Nc2nc(-c3ccc(OCC)c(OC)c3)ns2)c1	none
CC(C)(C)c1cc(NC(=O)CCc2ccccc2)no1	none
